# Bioassay records as filed in PubChem.
# TDP1 cell CPT: DT40-hTDP1 cell growth loss with CPT; chicken DT40 Tdp1-/-;hTDP1 cells + 20 nM CPT, ATP luminescence, 48 h; Potency, µM (series often up to 46.2 µM), without a hit: top-dose activity change, negative = growth inhibition, actives largely listed as inhibitors; hit rate 12% among 420,000; further: potency means the concentration at half of the fitted maximal effect; nearly all actives have a fitted effect of over 55% in size
#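 Cell growth measured by CellTiter-Glo luminescence after a minimum 48 h, 37 C compound exposure with 20 nM CPT in Tdp1-knockout DT40 cells stably expressing hTDP1, seeded 400/well; qHTS titration format.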
# DT40 TDP1 no CPT: qHTS for Inhibitors of human tyrosyl-DNA phosphodiesterase 1 (TDP1): qHTS in cells in absence of CPT. DT40 Tdp1-/- hTDP1 cells, no CPT, ATP luminescence, 48 h. Potency, µM (highest dose often 46.2 µM), inactives show at the highest dose activity change, negative = growth inhibition, usual class: inhibitors. hit rate 15% among 420,000; further: potency means the concentration at half of the fitted maximal effect; nearly all actives have a fitted effect of over 55% in size
#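 Luminescent ATP content (CellTiter-Glo) served as the growth readout. Knockout chicken DT40 cells expressing human TDP1 were exposed to compounds without camptothecin for a minimum 48 hr at 37 °C.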
# Giardia killer: kills Giardia lamblia; hit rate 0.15% among 340,000; Giardia lamblia trophozoite viability; activity change, % at 7.66 µM, hits read low; in the data active means activity change below about -80%; inconclusive means between about -30% and that limit;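 further: parasites exposed to compound for two days anaerobically before the ATP read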
#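 ATP-content bioluminescence gauges trophozoite survival. Cells (100/well) receive compound and incubate anaerobically for 48 hrs at 37 deg C; detection reagent follows for 15-30 min at room temperature.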
# ELG1 repair inh: inhibitors of ELG1-dependent DNA repair in HEK293T cells; HEK293T ELG1-luciferase reporter, luminescence, 16 h; DNA damage induced by 5-fluorouridine; Potency, µM (doses to about 46.1 µM), for the others: at the top dose activity change, negative = inhibition, most hits filed as inhibitors; hit rate 2.3% among 330,000; further: potency means the concentration at half of the fitted maximal effect; nearly all actives have a fitted effect of over 55% in size
#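 HEK293T cells expressing luciferase-tagged ELG1 (2,000/well) received 5-Fluorouridine plus compound or DMSO for 16 hr at 37 °C. Luciferase was read by ONE-Glo luminescence after 30 min at room temperature.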
# TDP1 inh: TDP1 (human) enzyme inhibition; recombinant TDP1, AlphaScreen DNA substrate cleavage; Q9NUW8; hit rate 0.28% among 350,000; Potency, µM (titrated, usually from 130 µM), for the others: at the top dose activity change, negative = inhibition, hits mostly inhibitors; further: potency means the concentration at half of the fitted maximal effect; nearly all actives have a fitted effect of over 40% in size
# Target sequence (Q9NUW8 whole entry, looked up): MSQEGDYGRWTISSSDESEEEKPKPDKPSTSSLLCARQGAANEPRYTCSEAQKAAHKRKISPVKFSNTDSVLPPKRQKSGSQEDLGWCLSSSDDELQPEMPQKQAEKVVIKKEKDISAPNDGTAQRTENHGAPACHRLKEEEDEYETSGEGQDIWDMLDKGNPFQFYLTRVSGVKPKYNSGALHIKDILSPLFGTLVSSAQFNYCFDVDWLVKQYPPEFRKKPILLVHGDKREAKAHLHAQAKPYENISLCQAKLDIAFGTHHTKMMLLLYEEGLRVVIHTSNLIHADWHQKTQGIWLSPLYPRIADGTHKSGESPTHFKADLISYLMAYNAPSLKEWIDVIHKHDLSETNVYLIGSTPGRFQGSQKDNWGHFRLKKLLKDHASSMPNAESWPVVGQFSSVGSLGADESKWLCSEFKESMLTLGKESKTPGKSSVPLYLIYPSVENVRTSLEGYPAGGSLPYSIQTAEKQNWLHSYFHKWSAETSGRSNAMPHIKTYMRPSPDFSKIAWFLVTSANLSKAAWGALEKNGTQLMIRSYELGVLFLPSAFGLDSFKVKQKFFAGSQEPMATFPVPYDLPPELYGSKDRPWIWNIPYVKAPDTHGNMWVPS
#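 Compounds were preincubated with Tdp1 (1 nM final) for 15 min at room temperature before substrate (15 nM final) started a 5 min reaction; beads (10 ug/ml final) were then added for 10 min before AlphaScreen detection.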
# IL1B secr inh: inflammasome signaling inhibition, IL-1 beta readout | THP-1 LPS/ATP IL-1B secretion, AlphaLISA, 16 h; active compounds read low | activity change, % at 57.5 µM | hit rate 4.7% among 360,000; in the data active means activity change below about -50%; inconclusive means mostly about -30% to -49%
#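 THP-1 cells pretreated 1 hr with compounds (up to 57.5 uM final), then stimulated with LPS (250 ng/mL final) plus ATP (1.25 mM final); secreted IL-1B measured by AlphaLISA after 16 hr, decreased signal indicating inhibition.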
# An asterisk follows results filed as active; ? = inconclusive; . = not tested or not shown; [ ] = remark or other dose. Only some compounds are listed: those with a hit (about 19% of all), similar ones and a draw of the others. Unless noted, the call rests on the fitted dose curve; in most records, active means well fitted curve in the direction sought with a large enough effect; inconclusive means small, poorly fitted or top-dose-only effect, or another doubt; inactive means no such curve, though single readings can be large; an effect the other way counts as inactive or inconclusive. On the % scale 0 is the no-effect control and ±100 the full control effect.
SMILES,TDP1 cell CPT,DT40 TDP1 no CPT,Giardia killer,ELG1 repair inh,TDP1 inh,IL1B secr inh
COc1cc(OC)cc(C(=O)Nc2nc3ccccc3[nH]2)c1,21µM*,29µM*,-5,?,7%,-3
COc1ccccc1C1CN(CCNC(=O)c2cscn2)Cc2ccccc2O1 (stereo not given),13%[9.04 µM],?,.,.,.,.
C=CCCCCCCCCC(=O)NNC1CC(=O)N(c2ccccc2)C1=O (stereo not given),-3%,-19%,7,1%,5%,4
COc1cc(C(=O)CC2(O)C(=O)N(Cc3ccccc3Cl)c3ccccc32)cc(OC)c1OC (stereo not given),5.8µM*,5.2µM*,.,.,6%,.
COC(=O)c1sc(NC(=O)COc2ccc(C)cc2)nc1C,-21%,-15%,-19,5%,2%,-63*
COc1ccc(OC)c2sc(N3CCN(C(=O)c4ccc5ncsc5c4)CC3)nc12,-1%,-30%,18,?,-6%,-20
CCOc1ccccc1NC(=O)CSc1ncc2c(n1)-c1ccccc1N(CC)S2(=O)=O,23µM*,16µM*,.,.,-8%,.
COc1cc2cncnc2cc1OCCCCC(N)=O,2%,1%,.,.,.,.
Cc1ccc(S(=O)(=O)CCSC(=N)N)cc1,?,16µM*,-2,?,5%,-115*
CCc1nn(CCCC(=O)NCc2cc(Br)ccc2OC)c(=O)c2cc3occc3n12,?,?,-15,?,1%,-56*
COCCn1c(SCC(=O)c2ccccc2)nc2ccccc2c1=O,-24%,?,6,0%,-3%,-15
COc1ccc(C(c2c(C)n(C)n(-c3ccccc3)c2=O)c2c(C)n(C)n(-c3ccccc3)c2=O)c(OC)c1OC,?,-11%,-2,-4%,.,10
O=C(NC1CCCCCCC1)c1ccc(Br)o1,-13%,4.6µM*,15,?,.,-15
CC(=O)Nc1cc(-c2ccc(C(=O)N3CCOCC3)cc2)cn2c(-c3cccc(C(C)=O)c3)cnc12,?,15µM*,.,.,.,?
Cc1ccc2cc(CN(CC3CCCO3)S(=O)(=O)c3ccc4c(c3)OCCO4)c(=O)[nH]c2c1C (stereo not given),18µM*,21µM*,10,.,.,-5
CC(C)(C)C(=O)N1c2ccccc2CCc2ccccc21,?,?,27,-1%,.,-9
COc1ccccc1CCNC(=O)C(=O)c1cn(CC(=O)N2CCOCC2)c2ccccc12,?,-19%,16,?,2%,-21
C[C@H](O)c1[nH]c2cc(F)ccc2c1[C@H](C)O,-25%,-26%,-7,5%,.,9
Clc1ccc(-n2ncc3c(NC4CCCC4)ncnc32)cc1,16µM*,16µM*,.,.,3%,.
O=C(Cc1cccs1)N(Cc1cccs1)C1(C(=O)NC2CCCCC2)CCCCC1,26µM*,16µM*,11,-22%,-5%,-52*
Cc1noc(C)c1COC(=O)CCc1nc2ccccc2s1,-14%,-10%,-13,?,4%,-1
COc1ccc(CC(=O)N(C)c2ccccc2)cc1S(=O)(=O)N1CCOCC1,-9%,-19%,.,.,.,-23
CCOC(=O)c1sc(NC(=O)/C=C/c2cnn(CC)c2C)c(C(=O)OCC)c1C,?,21µM*,7,?,-1%,?
CN(C)S(=O)(=O)c1ccc(C(=O)NCCSc2ccccc2)cc1,-20%,?,-5,?,5%,-7
CC(=O)c1ccc(-c2nnc(CCC(=O)N(C)Cc3c(C)nc4ccccn34)o2)s1,?,?,-6,-8%,.,38
SMILES,TDP1 cell CPT,DT40 TDP1 no CPT,Giardia killer,ELG1 repair inh,TDP1 inh,IL1B secr inh
COCCNc1nc(Nc2ccc(C#N)cc2)c2sccc2n1,21µM*,16µM*,.,.,.,73
CCCC(=O)Nc1ccc2nc(SCCOc3ccccc3)sc2c1,-17%,?,.,.,-1%,.
O=C(COc1coc(CN2CCN(c3ccc(F)cc3)CC2)cc1=O)NC1CCCCC1,?,7.3µM*,11,.,.,0
Cc1ccc2nc(SCC(=O)Nc3cc(C)on3)c(C)cc2c1,-6%,-7%,12,2%,0%,-6
COc1cccc(C2CC(c3ccc(Br)cc3)=NN2C(=O)c2ccncc2)c1OC (stereo not given),?,?,-7,?,6%,-50*
O=C(NCCc1ccccc1Cl)c1sc2ncccc2c1-n1cccc1,23µM*,?,.,.,5%,.
O=S(=O)(c1cccc(C(F)(F)F)c1)N1CCN(c2nc(-c3cccs3)nc3cc(Cl)ccc23)CC1,.,.,2,.,0%,.
COc1ccc(S(=O)(=O)N2CCCC2)cc1OC,2%,?,-8,-7%,1%,-14
O=C(O)c1ccc(/C=C(\c2nc3ccccc3[nH]2)c2nc3ccccc3s2)cc1,?,-27%,-22,?,.,-70*
CCOC(=O)c1c(C)sc2c1N(C(C)=O)c1cc(Cl)ccc1S2,?,16µM*,9,-16%,-3%,-15
Cc1ccc(-c2nnc(SCC(=O)NC3CCCC3)n2N)cc1,5%,-2%,6,5%,0%,10
O=C(CN1CCC(c2nc3ccccc3s2)CC1)NCc1cccs1,?,18µM*,7,9.2µM*,9%,-22
Cc1nc(-c2ccncc2)nc(NCCNc2ncccc2C(F)(F)F)c1Cl,12µM*,7.3µM*,-13,-22%,.,-18
Cc1ccc(NC(=O)c2ccc(C)cc2)cc1,4%,-7%,?,?,-3%,-2
O=C1C2C3C=CC(C2C(=O)N1CCO)C1C(=O)N(CCO)C(=O)C31 (stereo not given),-11%,-9%,7,-1%,.,1
CCOc1ccccc1CNCc1c(C(=O)O)n(Cc2ccc(F)cc2)c2cc(C)ccc12,13µM*,5.8µM*,.,.,0%,.
NCCCN(Cc1ccc(Cl)cc1)c1ccc(Br)cn1,10µM*,7.9µM*,3,.,.,.
NS(=O)(=O)c1cc(C(=O)OCC(=O)Nc2ccccc2[N+](=O)[O-])ccc1Cl,6%,1%,4,8%,3%,7
